In PubChem BioAssay (NCATS):
Inconclusive results are not listed. Unmarked numbers belong to inactive results. Activity calls are given as the source filed them. Calls come from the whole dose curve; as a rule, active = well fitted curve in the direction sought with a large enough effect; inconclusive = small, poorly fitted or top-dose-only effect, or another doubt; inactive = no such curve, though single readings can be large; an effect the other way counts as inactive or inconclusive. Residues, ends and D or L forms follow the SMILES beside them. *: point of attachment. Cbz = O=C(OCc1ccccc1)*

Target: ATP-dependent 6-phosphofructokinase (Trypanosoma brucei brucei) (UniProt O15648)
Experiment: qHTS Validation Assay to Find Inhibitors of T. brucei phosphofructokinase (AID 485368);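 for activity change, negative = inhibition: 0% = full PFK enzyme control and -100% = wells without enzyme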
Details: T. brucei PFK enzyme assay, qHTS 7-point titration; series mostly up to 57.5 µM; activity change, negative = inhibition: at the top concentration
In short: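 ADP-Glo luminescence, two-step: residual ATP depleted, then ADP converted to ATP for luciferase. Enzyme 1.25 nM, F6P 0.5 mM, ATP 0.1 mM, pH 8.0 TEA buffer, 45 min RT. Curves fitted and classed by quality and efficacy.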
Potency is the fitted concentration of half-maximal effect.

ATP-dependent 6-phosphofructokinase (Trypanosoma brucei brucei), sequence (O15648 whole entry, looked up): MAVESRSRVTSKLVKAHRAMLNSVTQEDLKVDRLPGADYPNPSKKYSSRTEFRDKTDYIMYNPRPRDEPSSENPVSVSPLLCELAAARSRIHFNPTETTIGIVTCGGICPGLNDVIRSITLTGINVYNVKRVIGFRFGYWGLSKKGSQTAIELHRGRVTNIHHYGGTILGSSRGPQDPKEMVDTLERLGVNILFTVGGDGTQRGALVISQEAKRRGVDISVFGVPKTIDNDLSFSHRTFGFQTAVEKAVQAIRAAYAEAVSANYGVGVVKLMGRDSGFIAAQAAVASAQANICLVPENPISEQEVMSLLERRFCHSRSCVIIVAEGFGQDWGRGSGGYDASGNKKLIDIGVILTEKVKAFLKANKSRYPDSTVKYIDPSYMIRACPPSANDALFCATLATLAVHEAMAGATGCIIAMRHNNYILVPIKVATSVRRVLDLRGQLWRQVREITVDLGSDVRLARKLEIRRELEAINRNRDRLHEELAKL

Structure (SMILES)	outcome	Potency	activity change, negative = inhibition
CC(=O)SC1CC2=CC(=O)CC[C@]2(C)C2CC[C@@]3(C)C(CC[C@@]34CCC(=O)O4)C12 (stereo partly specified)	inactive		
CC(C)[C@@H]1CC[C@@H](C)C[C@@H]1P(=O)(c1ccccc1)c1ccccc1	inactive		
CCCCOc1cc(CC2CNC(=O)N2)ccc1OC (stereo unspecified)	inactive		
O=C(O)C1=CC(=C(c2ccc(O)c(C(=O)O)c2)c2ccc(O)c(C(=O)O)c2)C=CC1=O		60.1 nM (active)	
CCCn1c(=O)c(C)cn2nc(N)nc12	inactive		
C=CC1(C)CC(=O)C2(O)C(C)(O1)C(OC(C)=O)C(O)C1C(C)(C)CCC(O)C12C (stereo unspecified)	inactive		
O=c1[nH]c(=O)c2nc3ccccc3nc2[nH]1			-9.74%
O=C(O)CCC/C=C\C[C@@H]1[C@@H](/C=C/[C@H](O)C2Cc3ccccc3C2)[C@@H](F)C[C@@H]1O			-1.61%
CC(C)[C@H](NC(=O)OCc1ccccc1)C(=O)N[C@H](C=O)Cc1ccccc1 (Cbz-Val-Phe-aldehyde)			5.55%
N[C@H](C(=O)O)[C@H](Cc1ccccc1)C(=O)O	inactive		
CC(=O)O[C@H]1Cc2ccccc2N(C(N)=O)c2ccccc21			33.7%
NC[C@@H]1O[C@H](c2ccccc2)Cc2c1ccc(O)c2O	inactive		
Cc1ccc2c(c1)C(N1CCN(C)CC1)=Nc1cccnc1N2			12.7%
CCN(c1nc(N)c(C(=O)N=C(N)N)nc1Cl)C(C)C	inactive		
CC(C)NC[C@H](O)COc1cccc2ccccc12			25.6%
Cc1nc(N=Nc2cc(S(=O)(=O)O)c3cc([N+](=O)[O-])cc(S(=O)(=O)O)c3c2)c(COP(=O)(O)O)c(C=O)c1O		7570 nM (active)	
CN1CC(O)C(O)C(O)C1CO (stereo unspecified)	inactive		
CCCCCCCCCCCCCCSCC(=O)O	inactive		
C=C1C[C@@]23CC[C@H]4[C@@](C)(CCC[C@@]4(C)C(=O)O)[C@@H]2CC[C@]1(O)C3	inactive		

System: not listed separately
Experiment: Quantitative high throughput screen for delayed death inhibitors of the malarial parasite plastid, 96 hour incubation (AID 488745); note: nearly all actives have a fitted effect of over 70% in size; for activity change, negative = inhibition: % is set by controls: 0 for no effect and ±100 for the full control effect
Details: Plasmodium falciparum growth; series mostly up to 28.7 µM; activity change, negative = inhibition: at the top concentration
In short: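 Decreased firefly luciferase luminescence indicates inhibited growth of reporter-integrated P. falciparum after two generations (96 h, 37 C, 5% CO2). Infected erythrocytes at 0.1% parasitemia, 2% hematocrit, in Albumax-supplemented RPMI 1640.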

Structure (SMILES)	activity change, negative = inhibition	Potency
Cc1nc2c(OCc3ccccc3)cccn2c1CC#N	-7.37%	
O=C(O)C1=CCCN(CCON=C(c2ccccc2)c2ccccc2)C1	3.74%	
Nc1ncnc2c1ncn2C1CCCO1 (stereo unspecified)	-23.7%	
O=C(O)C1=CC(=C(c2ccc(O)c(C(=O)O)c2)c2ccc(O)c(C(=O)O)c2)C=CC1=O	-6.19%	
C=CC1(C)CC(=O)C2(O)C(C)(O1)C(OC(C)=O)C(O)C1C(C)(C)CCC(O)C12C (stereo unspecified)	17.4%	
O=c1[nH]c(=O)c2nc3ccccc3nc2[nH]1	6.46%	
CC(C)C[C@H](NC(=O)C1OC1C(=O)O)C(=O)NCCCCN=C(N)N (stereo partly specified)		2330 nM (active)
CC(C)[C@H](NC(=O)OCc1ccccc1)C(=O)N[C@H](C=O)Cc1ccccc1 (Cbz-Val-Phe-aldehyde)		2330 nM (active)
Cc1ccc2c(c1)C(N1CCN(C)CC1)=Nc1cccnc1N2	1.61%	
NS(=O)(=O)c1cccc2c1c([N+](=O)[O-])cc1nc(O)c(O)nc12	15.3%	
NCC(O)C1CCCCCCC1 (stereo unspecified)	7.27%	
Cc1nc(N=Nc2cc(S(=O)(=O)O)c3cc([N+](=O)[O-])cc(S(=O)(=O)O)c3c2)c(COP(=O)(O)O)c(C=O)c1O	-1.25%	
CCCCCCCCCCCCCCSCC(=O)O	-3.68%	
CCCCCCC/C=C\CCCCCCCCC(=O)O	1.31%	
Cc1ccc([N+](=O)[O-])cc1S(=O)(=O)N(C)C		inactive
O=C(O)c1ccccc1Nc1cccc(OCc2ccc3ccccc3n2)c1	6.56%	

System: not listed separately
Experiment: Quantitative high throughput screen for delayed death inhibitors of the malarial parasite plastid, 48 hour incubation (AID 488752); note: nearly all actives have a fitted effect of over 65% in size; for activity change, negative = inhibition: % is set by controls: 0 for no effect and ±100 for the full control effect
Details: Plasmodium falciparum growth; series mostly up to 28.7 µM; activity change, negative = inhibition: at the top concentration
In short: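 One-generation (48 h) growth assay: a decrease in luciferase signal from an integrated reporter in P. falciparum-infected red cells (0.1% parasitemia, 2% hematocrit) after compound exposure at 37 C indicates parasite inhibition.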

Structure (SMILES)	Potency	activity change, negative = inhibition
N=C(N)c1ccc(OCCCCCOc2ccc(C(=N)N)cc2)cc1 (tested in a mixture with another compound)	185 nM (active)	
Cc1nc2c(OCc3ccccc3)cccn2c1CC#N		10.1%
O=C(O)C1=CCCN(CCON=C(c2ccccc2)c2ccccc2)C1		2.15%
CCCCOc1cc(CC2CNC(=O)N2)ccc1OC (stereo unspecified)		9.09%
Nc1ncnc2c1ncn2C1CCCO1 (stereo unspecified)		-16.9%
O=C(O)C1=CC(=C(c2ccc(O)c(C(=O)O)c2)c2ccc(O)c(C(=O)O)c2)C=CC1=O		-1.96%
